Screening data: PubChem BioAssay, National Center for Advancing Translational Sciences (NCATS)
Rab9 promoter act: activators of Rab9 promoter. Huh7 Rab9 promoter-luciferase reporter, luminescence, 24 h. Potency, µM (top dose mostly 9.22 µM), for the others: at the highest dose activation, negative = inhibition, hits mostly activators. 320,000 compounds, 2.8% hits. AID 485297; also: % of control where 0% means no effect; nearly all actives have a fitted effect of over 60% in size
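Quantitative HTS format; Huh7 Rab9-luciferase reporter cells (1500/well) receive compound 2 h post-plating, incubate 24 h at 37 °C, then get luciferase reagent for 10 min before luminescence reading.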
NPC1 prom act: activators of NPC1 promoter | Huh7 NPC1 promoter luciferase reporter, 24 h | Potency, µM (series often up to 9.22 µM), without a hit: top-dose activation, most hits filed as activators | 320,000 compounds, 2.4% hits | AID 485313; also: % of control where 0% means no effect; nearly all actives have a fitted effect of over 60% in size
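Compounds in DMSO were transferred onto Huh7 NPC1-luciferase reporter cells pre-incubated 2 h; after 24 h at 37 °C, Amplite reagent was dispensed and luminescence recorded 10 min later.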
ELG1 DNA repair: ELG1-dependent DNA repair inhibition; HEK293T ELG1-luciferase reporter, luminescence, 16 h; DNA damage induced by 5-fluorouridine; Potency, µM (highest dose often 46.1 µM), for inactives: at the top dose activity change, negative = inhibition, actives largely listed as inhibitors; 330,000 compounds, 2.3% hits; also: % is scaled to controls: 0 for no effect and ±100 for the full control effect; nearly all actives have a fitted effect of over 55% in size
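Quantitative HTS, concentration-response format. 2,000 cells/well co-treated with 5-fluorouridine and compound, 16 hr in 5% CO2 at 37 °C; ONE-Glo luminescence read after 30 min.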
FLuc counter: inhibits or activates purified firefly luciferase, miR-21 counter-screen; purified FLuc, Km substrates, luminescence inhibition; Potency, µM (doses to about 57.5 µM), inactives show at the top dose activity change, negative = inhibition, hits mostly inhibitors; P08659; AID 588342; 360,000 compounds, 6.9% hits;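 also: plate controls were vehicle for no effect and reference inhibitor for full effect; nearly all actives have a fitted effect of over 55% in size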
Target sequence (P08659 whole entry, looked up): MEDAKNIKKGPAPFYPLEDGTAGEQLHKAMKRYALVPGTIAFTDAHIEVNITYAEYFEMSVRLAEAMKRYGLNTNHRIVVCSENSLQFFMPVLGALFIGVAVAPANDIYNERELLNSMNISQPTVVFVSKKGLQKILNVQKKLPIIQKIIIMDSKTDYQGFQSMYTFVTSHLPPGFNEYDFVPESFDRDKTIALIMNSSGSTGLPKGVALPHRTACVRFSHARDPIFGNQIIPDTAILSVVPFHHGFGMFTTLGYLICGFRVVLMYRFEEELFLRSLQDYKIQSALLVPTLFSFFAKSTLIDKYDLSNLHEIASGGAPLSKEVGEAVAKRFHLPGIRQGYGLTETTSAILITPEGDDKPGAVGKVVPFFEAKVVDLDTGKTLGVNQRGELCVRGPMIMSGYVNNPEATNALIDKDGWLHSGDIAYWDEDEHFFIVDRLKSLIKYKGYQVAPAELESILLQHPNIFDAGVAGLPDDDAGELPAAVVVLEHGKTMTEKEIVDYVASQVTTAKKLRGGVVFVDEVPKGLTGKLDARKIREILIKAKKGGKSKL
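Purified P. pyralis luciferase (10nM final) with 10uM D-luciferin and 10uM ATP (Km levels) in 50mM Tris acetate pH 7.5, 10mM Mg acetate, 0.01% Tween-20, 0.05% BSA; qHTS 6-point titration, ~60 µM downward; luminescence read.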
ELG1 genotox: induces genotoxicity in HEK293T cells with luciferase-tagged ELG1; HEK293T ELG1-luciferase reporter, luminescence, 16 h; Potency, µM (highest dose often 46 µM), without a hit: top-dose activity change, positive = activation, most hits filed as activators; 330,000 compounds, 1.3% hits; also: % of control where 0% means no effect; nearly all actives have a fitted effect of over 60% in size
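Luminescence read-out: rising ELG1-luciferase signal, reflecting elevated ELG1 protein under genetic stress, flags genotoxic compounds. Cells were treated for 16 hr at 37 °C before ONE-Glo detection.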
SMN2 splice up: SMN2 splice variant enhancement. HEK293 SMN2-luciferase splicing reporter, luminescence, 30-36 h. Potency, µM (series often up to 46.1 µM), without a hit: at the highest dose activity change, positive = activation, actives largely listed as activators. 210,000 compounds, 2.8% hits; also: % of control where 0% means no effect; nearly all actives have a fitted effect of over 55% in size
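qHTS luciferase splicing reporter: luminescence rises when SMN2 exon 7 is included in transfected HEK293 cells. Compound exposure lasted 30-36 h at 37C, with 4.5 mM final sodium butyrate as control, followed by a ONE-Glo read.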
Starred values were filed as active, the others as inactive; ? = inconclusive; nt = no result shown; [ ] = dose if it differs, or a comment. An excerpt weighted towards active compounds, which were near 9.2% of everything screened. Calls follow the shape of the dose curve; as a rule, active = well fitted curve in the direction sought with a large enough effect; inconclusive = small, poorly fitted or top-dose-only effect, or another doubt; inactive = no such curve, though single readings can be large; an effect the other way counts as inactive or inconclusive. Potency is read from the fitted curve at half-maximal effect.

SMILES | Rab9 promoter act | NPC1 prom act | ELG1 DNA repair | FLuc counter | ELG1 genotox | SMN2 splice up
Cc1ccc(/C=N/N=C/c2ccc(C)cc2)cc1 | ? | ? | ? | 2.39µM* | 20.6µM* | ?
O=C(CNC(=O)c1[nH]cnc1C(=O)NC(c1ccccc1)c1ccccc1)OCc1ccccc1 | 0.5% | 0.9% | -17.7% | -1.0% | 1.6% | nt
COc1ccc(C(=O)Nc2nc3cc4c(cc3s2)OCCO4)c(OC)c1 | -3.1% | -3.1% | ? | 0.953µM* | ? | nt
CCCCOc1cccc(-c2nnc(N)s2)c1 | 9.3% | 3.4% | ? | ? | ? | ?
Cc1ccc(CNC(=O)CN2CCN(Cc3ccc(F)cc3)C2=O)cc1 | nt | nt | nt | -10.9% | nt | -11.7%
O=C(Cn1c(=O)c2cccn2c2ccc(F)cc21)N1CCN(c2ccccc2F)CC1 | nt | nt | nt | -13.1% | nt | nt
Cc1cc(/C=C\c2nc(O)c([N+](=O)[O-])c(=O)[nH]2)c(C)n1-c1ccccc1 | 2.0% | -1.8% | 13.3% | 10.7µM* | 2.5% | 12.3%
Cc1cnc(CNc2ncncc2-c2ccccc2CN(C)C)cn1 | nt | nt | nt | nt | nt | -1.7%
O=C(CCSCc1cnn(-c2ccccc2)c1-n1cccc1)NCc1ccccc1F | nt | nt | nt | 0.7% | nt | nt
Cc1oc(/N=C/c2ccc(Cl)cc2)c(C#N)c1C | -12.1% | 9.1% | 0.2% | 10.7µM* | -0.8% | 20.7%
Cc1ccc(S(=O)(=O)Nc2ccc3c(c2)n(C)c(=O)n3C)cc1 | 6.6% | -3.6% | ? | 3.4% | ? | nt
COc1ccc(-c2csc(NC(=O)c3cc(C)oc3C)n2)cc1OC | 8.4% | -3.2% | 18.3µM* | 19µM* | -25.6% | nt
COc1ccc(S(=O)(=O)N2CCOCC2)cc1NC(=O)CN1CCCc2ccccc21 | nt | nt | ? | nt | -1.6% | nt
CCOC(=O)c1[nH]c2ccc(OC)cc2c1NC(=O)CN1CCc2ccccc2C1 | 3.0% | -0.5% | 16.4µM* | 4.1% | -6.5% | -13.1%
CCCCOc1ccc(-c2ncc(N)cn2)cc1 | 2.82µM* | 1.78µM* | ? | 6.75µM* | ? | nt
O=C1C2C3C=CC(C3)C2C(=O)N1c1cccc(-c2nc3ccccc3o2)c1 (stereo not given) | 18.3% | 12.8% | 10.2% | 3.1% | 11.1% | ?
CC(=O)Nc1ccc(C(=O)COC(=O)C2CCCCC2)c(F)c1 | 2.1% | 1.7% | ? | 0.675µM* | 5.8% | nt
Cc1cc(C)n2cc(CSc3nc4ccccc4s3)nc2n1 | 3.55µM* | ? | ? | 21.3µM* | ? | 11.2µM*
COc1ccc(C(=O)Nc2ccc3oc(Cc4ccc(Cl)cc4)nc3c2)cc1OC | -2.2% | -4.0% | 20.6µM* | -11.6% | -23.6% | -67.7%
COC(=O)C(C)N1C(=O)S/C(=C/c2cc(C)n(C(C)C)c2C)C1=O (stereo not given) | 3.16µM* | 0.5% | ? | 13.5µM* | ? | 14.4%
CSCc1ccc(C(=O)Nc2cccc(C)c2C)cc1 | ? | ? | ? | 12µM* | ? | 20µM*
CCCc1cc2c(=O)c(-c3nc4ccccc4s3)c(COCC(=O)O)oc2cc1O | ? | 1.6% | ? | 9.53µM* | 5.8% | 51.0%
Cc1ccc(NC(=O)c2sc3ncnc(N(C)C4CCCCC4)c3c2C)c(C)c1 | nt | nt | nt | -18.3% | nt | nt
C(=N\N=C\c1ccccc1)/c1ccccc1 | 21.4% | 1.0% | ? | 0.953µM* | 10.9% | 6.9%
COC(=O)c1cn(-c2ccccc2)nc1-c1ccccc1 | 2.9% | -0.8% | 2.4% | ? | 6.7% | -28.2%
SMILES | Rab9 promoter act | NPC1 prom act | ELG1 DNA repair | FLuc counter | ELG1 genotox | SMN2 splice up
Cc1c(C(=O)Oc2cccc3ccccc23)cnn1-c1ccccc1 | ? | 21.8% | ? | 9.53µM* | 8.91µM* | ?
Cc1ccc(/C=C/C(=O)N2CCC(Cc3ccccc3)CC2)cc1 | -4.5% | 0.4% | 1.0% | 21.3µM* | -0.9% | -7.8%[1.84 µM]
FC(F)(F)c1ccc(-c2nnc(-c3cccnc3)o2)cc1 | 16.0% | ? | ? | -18.1% | ? | nt
COc1cccc(N2CCN(C(=O)CN3C(=O)NC(C)(c4ccc5ccccc5c4)C3=O)CC2)c1 (stereo not given) | -11.1% | -5.3% | ? | -7.3% | ? | nt
COc1ccccc1C(=O)Nc1c(C(=O)Nc2cc(Cl)ccc2C)sc2nc(C)cc(C)c12 | nt | nt | nt | 2.4% | nt | 6.6%
CC(=O)N1CCc2c(sc3c2c(=O)n(-c2cccc(Cl)c2C)c(=O)n3Cc2ccccc2C)C1 | nt | nt | nt | -10.1% | nt | 4.5%
Cc1ccc2nc(NC(=S)NC(=O)c3ccco3)sc2c1 | 3.55µM* | 1.41µM* | ? | 0.477µM* | ? | 11.2µM*
CCOC(=O)c1cnn(-c2ccc(C(=O)Nc3ccc(OC(F)(F)F)cc3)cc2)c1N | nt | nt | nt | 1.6% | nt | nt
Cc1ccc(S(=O)(=O)N2CCN(C(=O)COC(=O)/C=C/c3ccccc3F)CC2)c(C)c1 | 2.7% | 0.1% | -1.0% | -1.7% | 2.1% | nt
CCC(C)NC(=S)N(CCc1ccccc1)Cc1cc2cc(OC)c(OC)cc2[nH]c1=O (stereo not given) | -1.9% | 1.4% | 6.51µM* | -0.7% | -6.1% | 7.1%
N#C/C(=N\Nc1cccc(F)c1)C(=N)N1CCCCCC1 | 0.562µM* | 0.501µM* | ? | 2.39µM* | ? | 12.6µM*
O=C(NCc1ccccc1)c1ccccc1-c1nc2ccccc2[nH]1 | 5.0% | -3.5% | 18.9% | -3.0% | -0.4% | -24.9%
O=C(CCN1C(=O)c2ccccc2S1(=O)=O)Nc1ccc2c(c1)OCCO2 | 9.6% | 22.2% | 1.4% | ? | -3.7% | -9.8%
COc1ccc(-n2c(C)cc(/C=C/c3nc(O)c([N+](=O)[O-])c(=O)[nH]3)c2C)cc1 | 10.3% | -5.4% | -5.1% | ? | 3.0% | 4.6%
CCOC(=O)CC(NC(=O)c1cccc2c1C(=O)N(Cc1cccnc1)C2)c1ccc(OCC)c(OC)c1 (stereo not given) | 1.7% | -6.8% | -19.6% | -2.5% | -0.7% | nt
Cc1ccc(C(=O)CCC2CCCCC2=O)cc1 (stereo not given) | ? | ? | ? | 13.5µM* | 20.6µM* | -6.8%
CCOC(=O)c1c(N)sc2c1CCC(CC)C2 (stereo not given) | -1.7% | -1.1% | 12.9% | ? | 8.2% | -15.5%
Cc1ccn2c(=O)nc(SCC(=O)NCc3ccccc3Cl)nc2c1 | 15.5% | 1.8% | 2.7% | -3.8% | -2.6% | nt
COc1ccc(Cn2cccc(NC(=O)Nc3ccc(F)cc3)c2=O)cc1 | -12.9% | -7.4% | ? | ? | -7.3% | nt
O=C(Nc1ccc(OCC(=O)N2CCOCC2)cc1)c1cccc(Cl)c1 | 29.3% | 24.9% | ? | 7.57µM* | 3.0% | nt
COc1cccc(-n2nnc(-c3nc(-c4ccccc4F)no3)c2C)c1 | nt | nt | nt | 2.39µM* | nt | nt
C=CCSc1ncc(-c2ccccc2)cn1 | 25.7% | 23.5% | ? | 15.1µM* | 15.1% | 10.7%
CC1CC(C)CN(C(=O)c2cc3cc(Br)cc(Br)c3o2)C1 (stereo not given) | 17.2% | 14.8% | ? | 16.9µM* | ? | 11.3%
O=C(O)c1cc(N=Cc2c(O)c3ccccc3oc2=O)ccc1O | -4.6% | -3.2% | 0.1% | 7.57µM* | -6.6% | nt
